# Laboratory results: PubChem BioAssay
# Columns and labels:
# Assay in all cases: Peg3 promoter luciferase inhibitors, potency, dose response, cell-based, HeLa, CREF/GAPDH counter-screen panel (AID 624167)
# PEG-3 [1] = molecular target: PEG-3 (UniProt Q6IN02); conditions: CREF/GAPDH counter-screens; HeLa PEG-Prom luciferase reporter, overnight, run 1, dose range 1, at 100 µM (top of the series) unless noted
# PEG-3 [2] = molecular target: PEG-3 (UniProt Q6IN02); conditions: CREF/GAPDH counter-screens; HeLa PEG-Prom luciferase reporter, overnight, run 2, dose range 1, at 100 µM (top of the series) unless noted
# Rat fibroblasts (CREF) [3] = conditions: CREF/GAPDH counter-screens; run 1, dose range 1, at 100 µM (top of the series)
# Rat fibroblasts (CREF) [4] = conditions: CREF/GAPDH counter-screens; run 2, dose range 1, at 100 µM (top of the series)
# Chain of PEG-3 (Q6IN02 whole entry, looked up): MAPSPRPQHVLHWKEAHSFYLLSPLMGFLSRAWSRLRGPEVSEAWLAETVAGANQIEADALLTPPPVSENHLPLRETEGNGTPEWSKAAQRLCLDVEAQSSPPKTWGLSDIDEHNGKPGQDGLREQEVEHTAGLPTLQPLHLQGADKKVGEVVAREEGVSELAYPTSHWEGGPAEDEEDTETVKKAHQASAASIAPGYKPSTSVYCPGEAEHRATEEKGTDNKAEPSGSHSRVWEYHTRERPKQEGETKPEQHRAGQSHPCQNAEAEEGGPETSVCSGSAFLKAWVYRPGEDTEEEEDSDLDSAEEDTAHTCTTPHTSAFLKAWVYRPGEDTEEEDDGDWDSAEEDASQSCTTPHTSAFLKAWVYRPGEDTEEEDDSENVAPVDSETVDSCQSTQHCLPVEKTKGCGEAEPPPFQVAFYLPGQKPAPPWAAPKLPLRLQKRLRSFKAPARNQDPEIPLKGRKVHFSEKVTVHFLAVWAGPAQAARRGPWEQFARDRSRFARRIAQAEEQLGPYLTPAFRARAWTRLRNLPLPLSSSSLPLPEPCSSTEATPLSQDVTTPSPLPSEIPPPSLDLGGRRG
SMILES,inhibition (PEG-3 [1]),inhibition (PEG-3 [2]),inhibition (Rat fibroblasts (CREF) [3]),inhibition (Rat fibroblasts (CREF) [4])
NC(Cc1ccc(F)cc1)c1csc(Nc2cc(Oc3ccccc3)ncn2)n1 (stereo unspecified),102%,101%,95.3%,94.1%
O=c1c2ccccc2sc2nc(CCl)nn12,102%,102%,-2.66%,33.8%
Cc1nc(SCC(=O)Nc2nc3ccccc3s2)c(C#N)c(C)c1C,95.4%,89%,97.8%,97%
CCCCC(=O)NC(c1ccccc1OC)c1ccc2cccnc2c1O (stereo unspecified),67.7%,68.4%,-8.76%,5.38%
CCCN1C=CC(=C2C(=O)c3ccccc3C2=O)C=C1,102%,98.2%,100%,100%
CC1=NOC(=O)/C1=C\c1ccc(-c2ccccc2Br)o1,99.2%,98.5%,94.2%,53.8%
Cc1ccc(OCC(=O)c2cc(C)n(-c3ccccc3)c2C)c([N+](=O)[O-])n1,77.6%,74.5%,-20%,-61.9%
CN=c1scc(-c2cccs2)n1/N=C/c1ccccc1O,93.6%,102%,98.2%,97.1%
CC(=O)NC(c1ccc(Cl)cc1)c1ccc2cccnc2c1O (stereo unspecified),97.5%,88.3%,4.58%,23%
O=C(Nc1nc2cc3c(cc2s1)OCO3)C1=COCCO1,88.1%,94%,93.7%,94%
COc1ccc(C(=O)NNC(=O)c2ccccn2)cc1,102%,95.9%,100%,98.5%
O=C(N/N=C/c1sc(N2CCOCC2)nc1-c1ccccc1)c1cccc(S(=O)(=O)N2CCCC2)c1,63.5%,53.5%,-19%,87.5%
CN=c1scc(-c2ccccc2F)n1/N=C/c1ccc[nH]1,98.7%,99.8%,100%,100%
O=c1cnnc(N/N=C/c2ccccn2)[nH]1,66.3%,58.7%,49.4%,51.1%
Cc1ccc(-n2[nH]c(=O)c(-c3ccccn3)c2C)cc1,94.8%,90.3%,86.5%,87.2%
Cc1ccc2nc(-c3ccc4c(c3)OCCO4)cn2c1,98.2%,99.6%,100%,99.9%
COc1cc(SC)ccc1C(=O)Nc1ncc(C)s1,95.5%,98.2%,97.8%,97.3%
O=c1c2ccccc2cnn1-c1nc2ccccc2[nH]1,98.4%,99.5%,101%,100%
CCCSc1ccc2nc(-c3ccccc3)cn2c1,98.4%,98.8%,92.4%,95.7%
O=c1cc(-c2ccc(O)cc2)oc2ccc3ccccc3c12,99.4%,101%,98.1%,97.1%
N=c1n(CC(=O)c2ccc([N+](=O)[O-])cc2)c2ccccc2n1Cc1ccc(Cl)cc1,99.6%,101%,99.2%,99.4%
CN(C)c1ccc(/C=C/c2nc3ccccc3s2)cc1,94.8%,89.3%,96.6%,94.9%

SMILES,inhibition (PEG-3 [1]),inhibition (PEG-3 [2]),inhibition (Rat fibroblasts (CREF) [3]),inhibition (Rat fibroblasts (CREF) [4])
CCCCCCCn1c(=N)n(CC(=O)c2ccco2)c2ccccc21,102%,100%,95.9%,98%
Brc1ccc(N=Nc2ccc3ccccc3n2)cc1,93.5%,94.5%,97.1%,96.3%
O=C(NCCc1ccccc1)c1ccc2c(c1)OCO2,86.2%,97.8%,93.9%,93.7%
COC1=C(Br)C(=O)c2ncccc2C1=O,99.3%,98.6%,95.3%,97.8%
O=C(N/N=C/c1c(O)ccc2ccccc12)c1ccc(CO)nc1,51.6%,60.4%,54%,47.6%
NC1=C(Br)C(=O)c2ncccc2C1=O,99.1%,101%,98.1%,98.6%
O=C(NCCc1ccccc1)c1ccc2c(c1)OCCCO2,101%,102%,100%,99.5%
CCCCCN1C=CC(=C2C(=O)c3ccccc3C2=O)C=C1,102%,99.1%,98.2%,98.3%
CN(C)c1ccc(/C=C2\SC(=O)N(CCc3nnc(N)s3)C2=O)cc1,62%,77.4%,83%,82.3%
COc1ccc(-n2cc(-c3ccccc3)c3c(N4CCOCC4)ncnc32)cc1,94.2%,101%,69.3%,67.2%
Cc1ccsc1/C=N/Nc1cccc(C(=O)O)c1,98.1%,88.9%,51.5%,42.9%
O=C(O)c1cccc(COc2ccccc2Cl)c1,96.7%,87.5%,97%,72.1%
O=C(N/N=C/c1ccc(Cl)c([N+](=O)[O-])c1)c1cc(-c2ccc3c4c(cccc24)CC3)n[nH]1,"95.1% [run 1, dose range 1, at 50 µM]",93.6%,-4.6%,4.99%
CN1C/C(=C/c2ccccc2[N+](=O)[O-])C(=O)/C(=C\c2ccccc2[N+](=O)[O-])C1,101%,102%,71.1%,95.6%
Cc1ccc(C(=O)CN2C(=O)c3ccccc3S2(=O)=O)cc1,93.5%,92.4%,87.2%,87.5%
CS(=O)(=O)c1ccc(-c2cn3cc(C(=O)O)ccc3n2)cc1,82.1%,57.2%,71%,66.8%
Cc1nn(-c2nc3ccccc3[nH]2)c(=O)c2ccccc12,97.5%,96.4%,100%,101%
Cc1ccccc1OCC(=O)Nc1cccc(C(=O)O)c1,99.1%,95.1%,95.9%,68.4%
O=C(NC(=O)c1ccccc1)Nc1ccccn1,98.8%,94%,95.3%,96.8%
CCN(CC)S(=O)(=O)c1cccc(C(=O)N/N=C(\C)c2ccc(O)cc2O)c1,27.3%,69.6%,43.3%,47.7%
CCSc1nc2ccccc2n1C(=O)/C=C\c1ccc(OC)c(OC)c1,99.4%,95.2%,46.8%,91.8%
COc1ccc(-c2cc3nc(C)n(N)c(=O)c3s2)cc1,99.2%,102%,99%,98.9%
